According to PubChem BioAssay AID720690 (Broad Institute, 2013):
Results with a measured potency or affinity are listed apart. The source made the active and inactive calls.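 The calls were made as follows: active = every repeat run showing a signal drop whose fitted half-maximal concentration is at most twice the top tested concentration; inconclusive = repeat runs disagree, or flat partial drop, or poor fit; inactive = the rest.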

Test: HEK293T cytotoxicity, dose response, cytotoxicity control for miR-122 modulator project, cell-based, activator set, cherry-pick (AID 720690)

Structure (SMILES)	outcome
CN1C(=O)c2cc(NC(=O)C3CCOCC3)ccc2OC[C@H]2O[C@H](CC(=O)NCc3ccc4c(c3)OCO4)CC[C@@H]21	inactive
CC(=O)c1cccc(S(=O)(=O)NCC2CCCCC2)c1	inactive
Cc1cccc(NC(=O)Nc2ccc3c(c2)C(=O)N(C)[C@@H]2CC[C@H](CC(=O)NCc4ccccc4Cl)O[C@H]2CO3)c1	inactive
CN1C(=O)c2cc(NC(=O)Nc3ccccc3Cl)ccc2OC[C@H]2O[C@H](CC(=O)O)CC[C@@H]21	inactive
c1cnc(N2CCN(Cc3c[nH]c4ccccc34)CC2)nc1	inactive
CCCNC(=O)Nc1ccc2c(c1)OC[C@@H](C)N(CCC)C[C@H](C)[C@H](OC)CN(C)C2=O	inactive
CCNC(=O)C[C@H]1CC[C@H]2[C@@H](COc3ccc(NC(=O)c4ccccc4)cc3C(=O)N2C)O1	inactive
CCS(=O)(=O)Nc1ccc2c(c1)C(=O)N(C)[C@@H]1CC[C@@H](CC(=O)NCCCN3CCOCC3)O[C@H]1CO2	inactive
CCNC(=O)C[C@H]1CC[C@H]2[C@H](COc3ccc(NC(=O)Nc4cccc(OC)c4)cc3C(=O)N2C)O1	inactive
COC(=O)C[C@@H]1CC[C@H]2[C@@H](COc3ccc(NC(=O)c4ccc(F)c(F)c4)cc3C(=O)N2C)O1	inactive
C[C@@H]1CN([C@@H](C)CO)S(=O)(=O)c2ccc(-c3ccccc3)cc2O[C@@H]1CN(C)C(=O)c1ccc2c(c1)OCO2	inactive
CCCNC(=O)C[C@H]1CC[C@H]2[C@H](COc3ccc(NC(=O)c4ccc(C(F)(F)F)cc4)cc3C(=O)N2C)O1	inactive
CNC(=O)C[C@H]1CC[C@H]2[C@@H](COc3ccc(NC(=O)c4cccc(OC)c4)cc3C(=O)N2C)O1	inactive
CCCNC(=O)Nc1ccc2c(c1)C(=O)N(C)[C@@H]1CC[C@@H](CC(=O)NCC3CCCCC3)O[C@@H]1CO2	inactive
Cc1ccnc(Nc2nc(-c3c(C)nc4sccn34)cs2)c1	inactive
N#Cc1cccc(NC(=O)Nc2cccs2)c1	inactive
Cc1ccccc1NC(=O)Nc1ccc2c(c1)C(=O)N(C)[C@H]1CC[C@@H](CC(=O)O)O[C@H]1CO2	inactive
CNC(=O)C[C@H]1CC[C@@H]2[C@H](COc3ccc(NS(=O)(=O)c4ccc(F)cc4)cc3C(=O)N2C)O1	inactive
CN1C(=O)c2cc(NS(=O)(=O)c3cccc(F)c3)ccc2OC[C@@H]2O[C@@H](CC(=O)O)CC[C@@H]21	inactive
C/C=C/c1ccc([C@@H]2[C@@H](CO)N[C@@H]2CN(C(=O)C2CCC2)C(C)C)cc1	inactive
C/C=C/c1ccc([C@H]2[C@@H](CO)N(C(=O)CC)[C@H]2CNC(=O)CC)cc1	inactive
COCC(=O)Nc1ccc2c(c1)C(=O)N(C)[C@@H]1CC[C@H](CC(=O)NCc3ccccc3F)O[C@H]1CO2	inactive
CO[C@@H]1CN(C)C(=O)c2ccc(NC(=O)c3ccc(Oc4ccccc4)cc3)cc2OC[C@H](C)NC[C@H]1C	inactive
COCC(=O)N(C[C@@H]1[C@@H](c2ccccc2)[C@@H](CO)N1C(=O)NC(C)C)C(C)C	inactive
CNC(=O)C[C@@H]1CC[C@H]2[C@@H](COc3ccc(NC(=O)c4cccc(OC)c4)cc3C(=O)N2C)O1	inactive

Structure (SMILES)	outcome
CN(C[C@H]1N[C@@H](CO)[C@@H]1c1ccc(C2=CCCC2)cc1)C(=O)c1ccccn1	inactive
COC(=O)C[C@@H]1CC[C@@H]2[C@H](COc3ccc(NC(=O)c4cc(F)cc(F)c4)cc3C(=O)N2C)O1	inactive
COc1cc(-c2nnc(-c3ccco3)o2)ccc1OCc1ccccc1	inactive
CCNC(=O)C[C@@H]1CC[C@@H]2[C@H](COc3ccc(NC(=O)Nc4cccc(Cl)c4)cc3C(=O)N2C)O1	inactive
CCCNC(=O)N1[C@H](CNC(=O)c2ccc(F)cc2)[C@H](c2ccccc2)[C@@H]1CO	inactive
Cc1ccc(-c2noc(CCC(=O)Nc3ccccc3C)n2)cc1	inactive
C[C@@H]1CN([C@H](C)CO)S(=O)(=O)c2ccc(-c3ccc(C(=O)N(C)C)cc3)cc2O[C@@H]1CN(C)C(=O)C1CCC1	inactive
Cc1cc(C)cc(NC(=O)Nc2ccc3c(c2)C(=O)N(C)[C@@H]2CC[C@H](CC(=O)O)O[C@@H]2CO3)c1	inactive
Cc1noc(C)c1NC(=O)Nc1ccc2c(c1)C(=O)N(C)[C@@H]1CC[C@H](CC(=O)N[C@H]3CCN(Cc4ccccc4)C3)O[C@H]1CO2	inactive
COC(=O)C[C@H]1CC[C@H]2[C@H](COc3ccc(NC(=O)c4cccc(F)c4)cc3C(=O)N2C)O1	inactive
O=C(NCC(c1cccnc1)N1CCOCC1)NC1CCCCC1 (stereo not given)	inactive
CCN(CC)CCNc1nc(-c2ccccc2)nnc1C(F)(F)F	inactive
CCOc1ccc(NC(=S)N(CCCN2CCCC2)Cc2cccn2Cc2ccc(Cl)cc2)cc1	inactive
CN1C(=O)c2cc(NC(=O)C3CC3)ccc2OC[C@@H]2O[C@H](CC(=O)NC3CCC3)CC[C@H]21	inactive
CNC(=O)C[C@@H]1CC[C@@H]2[C@@H](COc3ccc(NC(=O)Nc4ccccc4OC)cc3C(=O)N2C)O1	inactive
Oc1ccc(-c2nc(-c3ccc(O)c(O)c3)cs2)cc1	inactive
CCCNC(=O)C[C@@H]1CC[C@@H]2[C@@H](COc3ccc(NC(=O)c4ccc(C(F)(F)F)cc4)cc3C(=O)N2C)O1	inactive
COCC(=O)Nc1ccc2c(c1)C(=O)N(C)[C@H]1CC[C@@H](CC(=O)NCCCN(C)C)O[C@H]1CO2	inactive
COCC(=O)N(C)C[C@H]1Oc2cc(-c3ccccc3F)ccc2S(=O)(=O)N([C@@H](C)CO)C[C@H]1C	inactive
C/C=C/c1ccc([C@@H]2[C@@H](CO)N(C(=O)C3CC3)[C@H]2CN(C)C(=O)CC2CC2)cc1	inactive
CCC(=O)N1[C@H](CO)[C@@H](c2ccccc2)[C@@H]1CN(C)C(=O)CN1CCOCC1	inactive
CCCNC(=O)N1C[C@@H]2[C@H](c3ccccc31)[C@H](CO)N2C(=O)C1CCOCC1	inactive
COCC(=O)Nc1ccc2c(c1)C(=O)N(C)[C@@H]1CC[C@@H](CC(=O)NC3CCCC3)O[C@H]1CO2	inactive
CCC(=O)Nc1ccc2c(c1)C(=O)N(C)[C@@H]1CC[C@H](CC(=O)Nc3cccc(OC)c3)O[C@@H]1CO2	inactive
C/C=C/c1ccc([C@H]2[C@@H](CNC(=O)CC)N(Cc3ccccn3)[C@H]2CO)cc1	inactive

Structure (SMILES)	outcome
C[C@H](CO)N1C[C@H](C)[C@@H](CN(C)CC2CCCCC2)Oc2c(NS(=O)(=O)c3cccs3)cccc2C1=O	inactive
COC(=O)C[C@H]1CC[C@@H]2[C@@H](COc3ccc(NC(=O)c4ccc(F)c(F)c4)cc3C(=O)N2C)O1	inactive
CN(C[C@@H]1[C@@H](c2ccccc2)[C@H](CO)N1C(=O)C1CCC1)C(=O)c1ccccn1	inactive
COc1ccc(C#Cc2ccc([C@@H]3[C@@H](CO)N4CCCCN(C(=O)Nc5ccccc5)C[C@H]34)cc2)cc1	inactive
CCN(C[C@H]1[C@H](c2ccccc2)[C@@H](CO)N1C(=O)C1CC1)C(=O)NC1CCCC1	inactive
CC(C)NC(=O)Nc1ccc2c(c1)C(=O)N(C)[C@@H]1CC[C@@H](CC(=O)NCC(F)(F)F)O[C@@H]1CO2	inactive
COc1ccccc1NC(=O)Nc1ccc2c(c1)C(=O)N(C)[C@H]1CC[C@H](CC(=O)Nc3ccc4c(c3)COC4)O[C@@H]1CO2	inactive
COc1ccc2[nH]c(=O)c(COC(=O)c3ccco3)cc2c1	inactive
O=C(C1CCOCC1)N1[C@H](CO)[C@H]2c3ccccc3NC[C@H]21	inactive
CCN(C[C@@H]1[C@@H](c2ccc(C3=CCCCC3)cc2)[C@@H](CO)N1CC1CC1)C(C)=O	inactive
C/C=C/c1ccc([C@H]2[C@H](CO)N[C@H]2CN(CC(C)C)C(=O)c2ccccn2)cc1	inactive
CCC(=O)N1[C@H](CN(C(C)C)S(C)(=O)=O)[C@H](c2ccccc2)[C@@H]1CO	inactive
CC(=O)Nc1ccc2c(c1)C(=O)N(C)[C@H]1CC[C@H](CC(=O)Nc3ccccc3Cl)O[C@@H]1CO2	inactive
CO[C@H]1CN(C)C(=O)c2cc(NC(=O)c3cccc(Oc4ccccc4)c3)ccc2OC[C@@H](C)NC[C@H]1C	inactive
COCC(=O)N(C[C@@H]1[C@@H](c2ccccc2)[C@H](CO)N1C(=O)NC(C)C)C(C)C	inactive
CN1C(=O)c2cc(NC(=O)c3cccs3)ccc2OC[C@@H]2O[C@H](CC(=O)NCC(F)(F)F)CC[C@H]21	inactive
CC(=O)N1[C@@H](CO)[C@@H](c2ccccc2)[C@@H]1CNC(=O)CN1CCOCC1	inactive
CNC(=O)C[C@H]1CC[C@@H]2[C@H](COc3ccc(NC(=O)c4cccc(OC)c4)cc3C(=O)N2C)O1	inactive
COc1ccc(CC(NC(C)=O)C(=O)N2CCN(C(=O)N(C(C)C)C(C)C)CC2)cc1 (stereo not given)	inactive
O=C(CC(F)(F)F)N1C[C@@H]2[C@H](c3ccccc31)[C@@H](CO)N2C(=O)C1CCCC1	inactive
COc1cccc(NC(=O)N2[C@H](CO)[C@@H](c3ccccc3)[C@H]2CNCC(C)C)c1	inactive
Cc1nn(C)cc1NC(=O)C[C@@H]1CC[C@@H]2[C@H](COc3ccc(NC(=O)Nc4cccc(Cl)c4)cc3C(=O)N2C)O1	inactive
CN1C(=O)c2cc(NC(=O)c3ccc4c(c3)OCO4)ccc2OC[C@H]2O[C@H](CC(=O)O)CC[C@@H]21	inactive
CC(C)C(=O)Nc1ccc2c(c1)C(=O)N(C)[C@@H]1CC[C@H](CC(=O)NCc3cccc(F)c3)O[C@H]1CO2	inactive
C[C@@H]1CN([C@@H](C)CO)C(=O)c2cc(NC(=O)Nc3cccc4ccccc34)ccc2O[C@@H](C)CCCCO[C@H]1CN(C)CC1CCCCC1	inactive
